Source: PubChem BioAssay (NCI)
Several values for one entry are separate records, joined by “and”; a condition that tells them apart may be missing. Equal entries are not always repeated. The panel holds about 83,000 compounds, 20% with a hit somewhere; the sample as a whole holds those more often.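 Negative percent growth values reflect cell death: -40 means 40% of the cells present at the start died, and -100 means all died.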 Activity calls are given as the source filed them. How the source made its calls: active means growth percent below 10; inactive means the rest.

Test system: HL-60(TB) leukemia
Test: NCI-60 one-dose screen, 48 h (100 = growth as untreated, 0 = no growth, -100 = all killed)
Details: 10 µM unless noted

SMILES | growth
COC(=O)CCC(=O)c1ccccc1 | 94.7% (inactive)
CCOC(=O)C1=C(N)Oc2c(sc3c(C)cccc23)C1c1ccc(OC)cc1 (stereo not given) | 1.54% (active)
COc1cnc2c(c1)C(=O)c1c-2n(CCCN2CCN(C)CC2)c(=O)c2cc([N+](=O)[O-])ccc12 | -54% (active)
Cc1ccc(Sc2nnc(/N=C3\C(=O)Nc4ccccc43)s2)cc1 | 95.9% (inactive)
CC(C)[N+](C)(C)CC(O)COc1cccc2ccccc12 (stereo not given) | 126% (inactive)
N#Cc1ccc2c(c1)C(=O)c1c-2n(CCCN)c(=O)c2cc([N+](=O)[O-])ccc12 | -91.8% (active)
COC(=O)c1ccc2[nH]c(O)c(C(=Nc3ccc(N(C)C(=O)CN4CCN(C)CC4)cc3)c3ccc4c(c3)OCO4)c2c1 | -34.9% (active)
Oc1ccc(Cl)cc1-c1cc(-c2ccccc2Cl)[nH]n1 | 46.6% (inactive)
COc1ccc(C2c3sc4c(F)cccc4c3Oc3nc[nH]c(=O)c32)cc1 (stereo not given) | -44.6% (active)
Cc1ccc(C(=O)NN)cc1 | 124% (inactive)
COC(=O)C(Sc1ccc(Cl)cc1)C1SC(=S)N(Cc2ccccc2)C1=O (stereo not given) | 76.1% (inactive)
O=C(OCC1CC2(Cl)C(Cl)=C(Cl)C1(Cl)C2(Cl)Cl)C1C(C(=O)OCC2CC3(Cl)C(Cl)=C(Cl)C2(Cl)C3(Cl)Cl)C2(Cl)C(Cl)=C(Cl)C1(Cl)C2(Cl)Cl (stereo not given) | 89.3% (inactive)
CC(C)(C)NC(=O)C(OC(=O)C1CCc2cc(F)ccc2O1)c1ccccc1Cl (stereo not given) | 103% (inactive)
CN(C)c1ccc(-c2cc(-c3cccc(NS(C)(=O)=O)c3)nc(N)c2C#N)cc1 | 2.91% (active)
O=C(O)c1ccc(-n2cc(CNc3ccc(Cl)cc3)c(-c3ccccc3)n2)cc1 | 95% (inactive)
CN(C)Cc1ccccn1 | 108% (inactive)
CN(C)CCOc1ccc(-c2nc3ccc(-c4nc5ccc(N6CCN(C)CC6)cc5[nH]4)cc3[nH]2)cc1 | 72.1% (inactive)
IC(I)I | 98.3% (inactive)
O=C1N=NC2=C1c1c3ccccc3c(O)n1CC2 | 105% (inactive)
CCCCCCCC12Cc3ccccc3C1=Nc1c(c3ccccc3n1C)C2=O (stereo not given) | 91.4% (inactive)

SMILES | growth
CCCCCCCCCCCCCCCCNC(=O)Nc1ccc2ccccc2c1 | 95% (inactive)
CC(=O)c1nc(Nc2ccc(C)cc2)sc1C | 101% (inactive)
CCC(CC)C(=O)OC(C)COc1ccc(C(C)(C)C)cc1 (stereo not given) | 104% (inactive)
O=C1c2cccc3cccc(c23)C(=O)N1Nc1nc(NC2CCCCC2)nc(N2CCOCC2)n1 | 101% (inactive)
COC(=O)[C@]12CCC(C)(C)C[C@H]1C1=CC[C@@H]3[C@@]4(C)C/C(=C/c5cccnc5)C(=O)C(C)(C)[C@@H]4CC[C@@]3(C)[C@]1(C)CC2 | -13.5% [100 µM] (active)
COc1cc2c(cc1OC)C(Cc1cc(OC)c(OC)cc1[N+](=O)[O-])=NCC2 | 63.1% (inactive)
O=C(O)C1C2C=CC(C2)C1C(=O)O (stereo not given) | 25.8% (inactive) and 104% (inactive)
COc1ccc(N)c(S)c1 | 93.4% (inactive)
CC(=O)Nc1cccc2cc(O)ccc12 | 114% (inactive) and 76.6% (inactive) and 104% (inactive)
O=C(O)c1ccc(OCc2ccccc2)cc1 | 103% (inactive)
Cn1cnc([N+](=O)[O-])c1Sc1ncnc2nc[nH]c12 | 73.5% (inactive) and 91.7% (inactive)
COc1ccc(/C=C/C(=O)c2cc(OC)c(OC)c(OC)c2)cc1OCc1cn(Cc2ccc(F)cc2)nn1 | 69.4% (inactive)
COc1cc(-c2c3c(nc4c2c(C)nn4-c2ccccc2)-c2ccccc2C(=O)C3=O)cc(OC)c1OC | 68.8% (inactive)
CCOC(=O)c1c(NC(=O)C2CCCCC2C(=O)O)sc2c1CCCC2 (stereo not given) | 102% (inactive)
NC(=S)c1csc(CCNC(=O)c2ccccc2)n1 | 89% (inactive)
CC1(C)CC[C@]2(c3nnc(-c4ccncc4)o3)CC[C@H]3C(=CC[C@H]4[C@@]3(C)CC[C@H]3C(C)(C)C(=O)CC[C@]43C)[C@@H]2C1 | 3% (active)
COc1cc(-c2cc3ncccc3c3[nH]c(=O)c4cccnc4c23)cc(OC)c1OC | -7.16% (active)
O=C(Nc1ccc(Cl)cc1F)c1ccccc1O | 19.9% (inactive)
COc1ccc(NC(=O)c2cc3ccccc3nc2Nc2cc(OC)c(OC)c(OC)c2)cc1 | 67.3% (inactive)
COc1ccc(-c2nn(Cc3ccccc3)c3c2-c2oncc2CC3)cc1OC | 87.7% (inactive)
